Experimental data reported in PubChem BioAssay (EPA / NIEHS).
Calls of active or inactive are those of the source. The calls were made as follows: active = hit-call score of the fitted dose curve at least 0.9, where 1 is the maximum; inactive = score below 0.9.

Assay: APR_HepG2_MitoMembPot_72hr: Apredica 72-hour HepG2 Assay for Mitochondrial Membrane Potential (AID 2282917)
Conditions: imaging, actives raise or lower the signal
In short: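 HepG2 cells dosed 72 hr with compound at 0.39–200 uM in duplicate, 0.5% v/v DMSO final. Mitochondria stained with 250 nM MitoTracker Red CMXRos for 30 min before formaldehyde fixation, imaged by high-content fluorescence; bidirectional fit versus DMSO.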

AC50, active:
O=C1c2c(O)cccc2Cc2cccc(O)c21 19.3 µM, S=c1[nH]c2ccccc2s1 97.3 µM, CCCCCCCCCC[N+](C)(C)[O-] 169 µM, CN(C)CCCN1c2ccccc2Sc2ccc(Cl)cc21 112 µM, COc1ccc(C(=O)Nc2nc3ccccc3c(NCc3ccccc3)c2C#N)cc1 1.45 µM, COc1ccc(OC(F)(F)F)cc1CN[C@H]1CCCN[C@H]1c1ccccc1 55.9 µM, CN(C)C(=O)NC1(c2ccccc2)CCN(CCC[C@]2(c3ccc(Cl)c(Cl)c3)CCCN(C(=O)c3ccccc3)C2)CC1 25.4 µM

outcome, inactive:
CCCCCCCC(=O)OC, CCc1cc(C2=C(C(=O)O)N(c3ccccc3C(F)(F)F)S(=O)(=O)c3ccccc32)cc2c1OCO2, OCC(O)CO, CO[C@@H]1COCC[C@@H]1N[C@@H]1CC[C@@](C(=O)N2CCc3ncc(C(F)(F)F)cc3C2)(C(C)C)C1, CS(=O)(=O)c1ccc([C@@H](C[C@H]2CCC(=O)C2)C(=O)Nc2cnccn2)cc1Cl, Oc1ccc(O)cc1, CN(C)C(=O)NC1(c2ccccc2)CCN(CC[C@@]2(c3ccc(F)c(F)c3)CN(C(=O)c3ccccc3)CCO2)CC1, NCCOCCOCCN, CCc1nc(N)nc(N)c1-c1ccc(Cl)cc1, CC(C)(O)c1ccc(CNC(=O)c2cccnc2Oc2ccc(F)cc2)cc1, Nc1nc(Cl)nc2c1ncn2[C@H]1C[C@H](O)[C@@H](CO)O1, CN(C)CCCN(C)CCCN(C)C, Cc1cc(SC2=C(O)C[C@@](CCc3ccc(N)cc3)(C(C)C)OC2=O)c(C(C)(C)C)cc1CO, CCCCc1nc2cccnc2n1Cc1ccc(-c2ccccc2-c2nnn[nH]2)cc1, OCC(CO)n1cnc(-c2ccc(F)cc2)c1-c1ccnc(Oc2ccccc2)n1, c1ccc2occc2c1, CCCCC(CC)COC(=O)CCCCCCCC(=O)OCC(CC)CCCC (centres undefined), CC(C)(C)c1ccccc1, COC(=O)CCC(=O)OC, CCCCC(CC)COP(=O)(OCC(CC)CCCC)OCC(CC)CCCC (centres undefined), COC(=O)CCCC(=O)OC, O=C(O)c1[nH]n(-c2ccc(S(=O)(=O)O)cc2)c(=O)c1N=Nc1ccc(S(=O)(=O)O)cc1
